Source: the supplement of paper PMC9694430

How the values were obtained:
Assay in all cases: thermal shift delta Tm vs DMSO control; higher = stronger stabilization (binding)
Settings in all cases: 12.5 µM; protein concentration 2 µM
[1] = system: LOC_OS01G01410-cb001
How it was run: (§1)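 Rice kinase domain constructs were expressed in E. coli, purified, and tested by differential scanning fluorimetry with compound added in DMSO. Each well of a 96-well plate held 19.5 μl of 2 μM kinase in 100 mM potassium phosphate pH 7.5, 150 mM NaCl, 10% glycerol and 5 × SYPRO Orange, and fluorescence was read from 25°C to 95°C at 0.05°C/s. The melting temperature shift is the mean of triplicates, taken against protein with DMSO alone after Boltzmann fitting.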

[2] = system: LOC_OS01G02750-cb003
How it was run: as §1

[3] = system: LOC_OS01G10900-cb004
How it was run: as §1

[4] = system: LOC_OS01G13800-cb001
How it was run: as §1

[5] = system: LOC_OS01G14860-cb001
How it was run: as §1

[6] = system: LOC_OS01G21960-cb002
How it was run: as §1

[7] = system: LOC_OS01G39600-cb002
How it was run: as §1

[8] = system: LOC_OS01G48390-cb002
How it was run: as §1

[9] = system: LOC_OS01G51400-cb002
How it was run: as §1

[10] = system: T1, LOC_OS01G52050-cb004
T1 sequence (whole entry): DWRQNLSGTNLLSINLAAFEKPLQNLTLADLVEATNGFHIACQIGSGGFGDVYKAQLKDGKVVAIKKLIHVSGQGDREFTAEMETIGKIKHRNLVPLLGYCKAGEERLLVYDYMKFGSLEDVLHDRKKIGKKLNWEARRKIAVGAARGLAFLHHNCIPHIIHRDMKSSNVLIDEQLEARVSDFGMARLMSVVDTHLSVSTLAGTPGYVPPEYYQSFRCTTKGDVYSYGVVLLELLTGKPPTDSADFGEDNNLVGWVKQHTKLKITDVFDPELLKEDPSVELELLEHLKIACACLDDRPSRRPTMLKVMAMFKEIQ
How it was run: as §1

Row | SMILES | thermal shift delta Tm [1] [°C] | thermal shift delta Tm [2] [°C] | thermal shift delta Tm [3] [°C] | thermal shift delta Tm [4] [°C] | thermal shift delta Tm [5] [°C] | thermal shift delta Tm [6] [°C] | thermal shift delta Tm [7] [°C] | thermal shift delta Tm [8] [°C] | thermal shift delta Tm [9] [°C] | thermal shift delta Tm [10] [°C]
1 | CCCS(=O)(=O)Nc1ccc(F)c(C(=O)c2c[nH]c3ncc(Cl)cc23)c1F | 2.48 | 2.88 | 1.45 | -0.05 | 0.85 | 0.52 | 2.73 | 3.29 | 0.32 | 1.3
2 | Nc1cc(C(F)(F)F)c(-c2cc(N3CCOCC3)nc(N3CCOCC3)n2)cn1 [Buparlisib (BKM120, NVP-BKM120)] | 0.58 | 0.22 | 0.31 | 0.04 | 0.19 | 0.6 | 0.55 | 0.7 | 0.92 | 0.06
3 | CS(=O)(=O)CCNCc1ccc(-c2ccc3ncnc(Nc4ccc(OCc5cccc(F)c5)c(Cl)c4)c3c2)o1 | 1.42 | 0.57 | -0.68 | 0.49 | 0.2 | 0.5 | 0.33 | 0.41 | 0.31 | 0.63
4 | CC1=C(C(=O)Nc2ccc3[nH]ncc3c2)C(c2ccc(F)cc2)NC(=O)N1 (stereo not given) | 0.44 | 1.19 | 0.21 | 0.88 | 0.96 | 0.9 | 0.5 | 0.28 | 0.23 | 4.76
5 | C[C@H](Nc1ncnc2nc[nH]c12)c1cc2cccc(Cl)c2c(=O)n1-c1ccccc1 [Duvelisib (IPI-145, INK1197)] | -0.46 | 0.34 | 0.09 | -0.35 | 0.37 | 0.25 | -0.51 | 1.02 | 0.38 | 0.47
6 | CC[C@@H](N)CNc1ccnc(-c2cc(-c3cnn(C)c3)ccc2O)n1 | 0.15 | 2.58 | 0.85 | -0.28 | 2.58 | 2.15 | -0.05 | 1.98 | 0.28 | 1.98
